Hit rate of the full screen: of about 290,000 compounds, about 27,000 (9.3%) were called active. No stated cut-off is given here; in the data, active means inhibition mostly above about 28% (no sharp cut-off); inactive means mostly below about 43%. This excerpt belongs to a sample that is enriched for actives.
Experiment: A qHTS for Small Molecule Inhibitors of Shiga Toxin; further: 0% is about no effect
Conditions: Vero cells, Shiga toxin protein synthesis inhibition reporter; at 38.7 µM, hits give high values
In the case of `CCOc1ccccc1NC(=O)C1CCCN(S(=O)(=O)c2ccccc2)C1` (configuration not stated), the inhibition is reported as -4.05% (inactive).
With `Cc1ccc(S(=O)(=O)Nc2nc(N)n(-c3ccccc3)n2)cc1` the inhibition was -9.63% (inactive).
For `Cc1nnc(NCCO)c2ccccc12`, the inhibition was 10.4% (inactive).
For `CN(C)c1ccc(S(=O)(=O)NCC(=O)NCC2CCCCC2)cc1[N+](=O)[O-]`, the inhibition was 3.92% (inactive).
With `CC(=O)Oc1ccc(C(=O)Nc2nccs2)cc1` the inhibition was 45.7% (active).
With `Cc1ccc(N2CC(C(=O)Nc3ccc(S(=O)(=O)N4CCCC4)cc3)CC2=O)cc1C` (configuration not stated) the inhibition was -5.32% (inactive).
With `NC(=O)N/N=C\c1cccs1` the inhibition was 17.5% (inactive).
In the case of `O=C1N=C(N2CCCC2)S/C1=C\c1cccc(Br)c1`, the inhibition is reported as 34.8% (inactive).
In the case of `O=C(O)c1ccccc1-c1ccccc1C(=O)Nc1ccccc1Br`, the inhibition is reported as 10.4% (inactive).
For `CCOC(=O)/C(C#N)=C/c1ccc(OCC(=O)Nc2ccccc2)c(OC)c1`, the inhibition was 70.9% (active).
For `Cc1ccc(CSc2nsc(C)c2C#N)cc1`, the inhibition was 31.1% (active).
In the case of `CCn1c(SCC(=O)Nc2ccc3c(c2)OCCO3)nnc1-c1ccncc1`, the inhibition is reported as 24.3% (inactive).
In the case of `COc1cc(OC)cc(C(=O)NCC(=O)OCc2csc(-c3ccccc3)n2)c1`, the inhibition is reported as 21% (inactive).
For `O=C(O)/C=C/C(=O)Nc1ccc(F)cc1F`, the inhibition was -11.9% (inactive).
With `O=C(CN1CCN(c2ccc(O)cc2)CC1)Nc1ccc(-c2ccccc2)cc1` the inhibition was 2.35% (inactive).
In the case of `NS(=O)(=O)c1ccc(CCNC(=O)CNC(=O)Cc2ccccc2)cc1`, the inhibition is reported as -4.55% (inactive).
For `Cc1cccc(OC(C)C(=O)N2CCc3ccccc3C2)c1` (configuration not stated), the inhibition was -13.5% (inactive).
For `COc1cc(Cl)c(C)cc1NC(=O)CN1CCCCCC1`, the inhibition was 14.2% (inactive).
With `COc1ccc(CN2CC(C(=O)NCCc3ccc(Cl)cc3)CC2=O)cc1` (configuration not stated) the inhibition was -11.7% (inactive).
In the case of `O=C(NCCc1ccccc1Cl)C1CCC(=O)N(CCCc2ccccc2)C1` (configuration not stated), the inhibition is reported as -7.04% (inactive).
In the case of `CC(=O)OC(C(=O)NCCc1ccccc1)c1cccnc1` (configuration not stated), the inhibition is reported as -5.15% (inactive).
In the case of `Cc1ccc(S(=O)(=O)N2CC(C)N(S(C)(=O)=O)C2)cc1` (configuration not stated), the inhibition is reported as -4.24% (inactive).
In the case of `CS(=O)(=O)N(CC(=O)N1CCCCCC1)c1cccc(Cl)c1Cl`, the inhibition is reported as -8.4% (inactive).
For `Cn1c(=NC(=O)c2ccc3c(c2)OCCO3)sc2cc(S(C)(=O)=O)ccc21`, the inhibition was 2.16% (inactive).
With `COc1ccc(CNC(=O)C(c2ccc(O)cc2)N(Cc2ccco2)C(=O)c2snc(C(N)=O)c2N)cc1` (configuration not stated) the inhibition was -11.7% (inactive).
With `O=C(NCCS(=O)(=O)N1CCN(c2ccccc2F)CC1)c1ccc(Br)o1` the inhibition was -0.576% (inactive).
For `NC(=O)N1CCc2ccccc21`, the inhibition was -9.66% (inactive).
With `C/C(=N\NC(=O)OC(C)(C)C)c1ccc[nH]1` the inhibition was 94.2% (active).
With `O=C(N/N=C/c1cc2c(cc1Br)OCO2)C1COc2ccccc2O1` (configuration not stated) the inhibition was 77.9% (active).
In the case of `COC(=O)c1ccc(COC(=O)c2cnccn2)cc1`, the inhibition is reported as 5.86% (inactive).
With `CCC(C)(C)NC(=O)CN(C(=O)CCC(=O)Nc1nccs1)c1ccc2c(c1)OCO2` the inhibition was -6.38% (inactive).
In the case of `Cc1ccc(-n2[nH]c(C)c(/C=N/NC(=O)c3cccc([N+](=O)[O-])c3)c2=O)cc1C`, the inhibition is reported as 62.4% (active).
With `Cc1ccc(NC(=O)CCN2C(=O)c3ccccc3C2=O)cc1C` the inhibition was 7.31% (inactive).
With `Cc1cccn2cc(-c3cccc(S(=O)(=O)N4CCCCC4)c3)nc12` the inhibition was 15.3% (inactive).
In the case of `CC1=NN(c2ccccc2)C(=O)C1C(=O)c1ccc([N+](=O)[O-])cc1` (configuration not stated), the inhibition is reported as 27.4% (inactive).
In the case of `CCCn1c(C2CCCN2c2nc(-c3ccc(OC)cc3)cs2)nc2ccccc21` (configuration not stated), the inhibition is reported as 4.08% (inactive).
In the case of `O=C(O)CCC(=O)Nc1ccc(OCC2CCCO2)cc1` (configuration not stated), the inhibition is reported as 4.1% (inactive).
With `CCOc1ccccc1-c1cc(C(=O)N2CCOCC2)c2ccccc2n1` the inhibition was -10.7% (inactive).
In the case of `Cc1cc(C)c2c(-c3ccc(F)cc3)c(C#N)c(=O)n(C)c2n1`, the inhibition is reported as -4.95% (inactive).
With `CC1CCN(C(=O)c2ccc(CSc3ccc(Cl)cc3)cc2)CC1` the inhibition was 0.865% (inactive).
For `Cc1cc(-n2nc(C)cc2C)n2nc(C)c(-c3ccccc3)c2n1`, the inhibition was -5.33% (inactive).
For `O=C(Nc1ccc(S(=O)(=O)N2CCCCC2)cc1)C1CC(=O)N(c2ccc(F)cc2)C1` (configuration not stated), the inhibition was 29.9% (inactive).
In the case of `S=C(NCc1ccco1)Nc1ccc2c(c1)OCCO2`, the inhibition is reported as 69.3% (active).
In the case of `CC(C)(C)c1ccc(C(=O)N2CCN(CCNC(=O)C(=O)Nc3ccc(F)cc3)CC2)cc1`, the inhibition is reported as -6.99% (inactive).
In the case of `COc1ccc(NC(C(=O)Nc2cccc(C(C)=O)c2)c2ccccc2)cc1` (configuration not stated), the inhibition is reported as 27.6% (active).
For `CC(=O)c1cc(-c2ccccc2)n(CCC(=O)NC2CCCCCC2)c1C`, the inhibition was 10.9% (inactive).
With `O=C(O)/C=C\C(=O)Nc1ccc(OCc2ccccc2)cc1` the inhibition was 43% (inactive).
With `O=C(c1cc(-c2ccccc2O)on1)N1CCCC1` the inhibition was 111% (active).
In the case of `Cc1cc(NC(=O)CSc2nnc(-c3ccc(Cl)s3)o2)no1`, the inhibition is reported as 20.2% (inactive).
With `CCc1ccc(CN(C)C(=O)C2CCC(=O)N(Cc3cccc(OC)c3)C2)nc1` (configuration not stated) the inhibition was 22.8% (inactive).
For `C=CCNC(=O)COc1coc(CN2CCN(Cc3ccccc3)CC2)cc1=O`, the inhibition was -1.93% (inactive).
With `CCN(CC)c1ccc(C(=O)N/N=C/c2ccc(N3CCOCC3)cc2)cc1` the inhibition was -11.2% (inactive).
For `Cc1ccc(-c2ccc(=O)n(Cc3ccc(F)cc3Cl)n2)cc1`, the inhibition was -3.36% (inactive).
For `O=C(OCc1ccccc1F)c1ccc2c(c1)OCCO2`, the inhibition was 104% (active).
For `COCCNc1nc(N)c([N+](=O)[O-])c(N2CCCCCC2)n1`, the inhibition was 6.83% (inactive).
In the case of `CS/C(=C\C(=O)c1ccco1)Nc1ccccc1Cl`, the inhibition is reported as 53.1% (active).
For `COc1cc(/C=C/C(=O)O)cc(S(=O)(=O)Nc2ccccc2C(=O)NCCc2ccccc2)c1OC`, the inhibition was 55.3% (inactive).
For `CCCCc1cc(=O)oc2c(C)c(OCC(=O)N3CCC(C(N)=O)CC3)ccc12`, the inhibition was 6.85% (inactive).
With `Cc1cccc(N2C(=O)SC(SC(=Nc3ccccc3)Nc3ccccc3)C2=O)c1` (configuration not stated) the inhibition was 83.9% (active).
In the case of `COc1ccc(CC(=O)Nc2cc(S(=O)(=O)N3CCCCC3)ccc2N2CCN(C)CC2)cc1`, the inhibition is reported as 2.85% (inactive).
In the case of `CCOC(=O)C1CCCN(S(=O)(=O)c2ccc(-n3cnnn3)c(C)c2)C1` (configuration not stated), the inhibition is reported as -3% (inactive).
For `COc1cccc2cc(C(N)=O)/c(=N\NC(=O)c3ccccc3)oc12`, the inhibition was 97% (active).
In the case of `COc1ccc2nc(/N=C(\N)NC(=O)Nc3ccccc3)nc(C)c2c1`, the inhibition is reported as 69.1% (inactive).
For `C/C(=N\NC(=O)c1ccc2ccccc2c1)c1cccnc1`, the inhibition was 43.1% (inactive).
In the case of `Cc1cc(C)cc(Oc2c(C(F)(F)F)oc3cc(OCC(=O)O)ccc3c2=O)c1`, the inhibition is reported as -4.45% (inactive).
For `CCCC(=O)N1CCC(CCC(=O)NC2CC2)CC1`, the inhibition was 14.8% (inactive).
For `CCc1nn(CCCC(=O)Nc2ccc(C)cc2C)c(=O)c2cc3occc3n12`, the inhibition was -5.79% (inactive).
In the case of `COc1ccccc1C1=Nc2cccc3cccc(c23)N1`, the inhibition is reported as -3.03% (inactive).
In the case of `Cc1ccc2c(c1)N(CC(=O)NCC1CCCO1)C(=O)CO2` (configuration not stated), the inhibition is reported as 40.5% (inactive).
For `CC(C)CC(=O)N1CCN(Cc2ccccc2Br)CC1`, the inhibition was 15.6% (inactive).
For `O=C(NCCc1ccccc1)C1CC1`, the inhibition was 8.81% (inactive).
For `Cc1ccc(Oc2cc(NC(=O)CCCn3nc(C)c([N+](=O)[O-])c3C)cc([N+](=O)[O-])c2)cc1`, the inhibition was 9.13% (inactive).
For `CN(C(=O)COC(=O)c1nc(Cl)ccc1Cl)C1CCS(=O)(=O)C1` (configuration not stated), the inhibition was -15.4% (inactive).
With `Cc1cccc(N2C(=O)c3cccnc3C2=O)c1` the inhibition was 23.8% (inactive).
For `CCOc1ccc(C(CC(=O)O)NC(=O)Cc2ccccc2)cc1OC` (configuration not stated), the inhibition was -3.82% (inactive).
For `COc1ccc(N(CCC#N)S(=O)(=O)c2ccc(Cl)cc2)cc1`, the inhibition was 42.6% (active).
With `CNC(=O)c1ccc(NC(=O)c2cccc(C(F)(F)F)c2)cc1` the inhibition was -2.63% (inactive).
In the case of `Nc1nnc(SCn2nnc3ccccc3c2=O)s1`, the inhibition is reported as 46.5% (active).
In the case of `Cc1ccc(S(=O)(=O)NCCCn2ccnc2)cc1C(=O)NC(C)C`, the inhibition is reported as -5.57% (inactive).
With `C/C(CC(=O)N1CCN(C=O)CC1)=N\NC(=O)c1ccc(Br)cc1` the inhibition was 36.4% (inactive).
In the case of `CCOC(=O)C1=C(C(=O)OCC)C(C(=O)OCC)N(S(=O)(=O)C(F)(F)F)c2ccccc21` (configuration not stated), the inhibition is reported as 18.6% (inactive).
In the case of `C=C(C)CSc1nc(N)c2c3c(sc2n1)CCC3`, the inhibition is reported as 77.1% (active).
For `Cc1ccc(-c2csc(NC3OC(=O)c4ccccc43)n2)cc1` (configuration not stated), the inhibition was 30% (active).
In the case of `O=C(c1cc(S(=O)(=O)N2CCOCC2)ccc1Cl)N1CCOCC1`, the inhibition is reported as -6.61% (inactive).
For `COc1cccc(-c2cc(C(=O)N3CCN(c4ccccc4OC)CC3)no2)c1`, the inhibition was -4.9% (inactive).
In the case of `CC(C)(C)NC(=O)c1cc(NC(=O)c2ccco2)cc(NC(=O)c2ccco2)c1`, the inhibition is reported as 24.3% (inactive).
With `Cc1c(Cl)cccc1NC(=O)[C@@]1(CC(=O)O)CC(/C=C/c2ccccc2)=NO1` the inhibition was 4.14% (inactive).
With `Cc1nc(COc2cccc(Cl)c2)sc1C(=O)/C=C/N(C)C` the inhibition was 48.6% (inactive).
With `O=C(NCCc1cccc(F)c1)C1CCCN(c2nc3ccccc3s2)C1` (configuration not stated) the inhibition was -11.7% (inactive).
In the case of `CCCCCc1ccc(-c2ccc(OCC)cc2)nc1`, the inhibition is reported as 43.4% (active).
In the case of `COc1cccc(N2C(=O)CN(Cc3ccccc3)C2=S)c1`, the inhibition is reported as 24.3% (inactive).
In the case of `CC(=O)Oc1ccc2c(=O)oc(-c3ccc([N+](=O)[O-])cc3)nc2c1`, the inhibition is reported as -6.54% (inactive).
With `CC(Sc1nnnn1C1CCCCC1)C(=O)O` (configuration not stated) the inhibition was 3.3% (inactive).
For `CC(NC(=O)Nc1cccc([N+](=O)[O-])c1)c1ccc2c(c1)OCO2` (configuration not stated), the inhibition was 6.02% (inactive).
In the case of `Cc1ccccc1OCC(=O)Nc1ccc(S(=O)(=O)N2CCOCC2)cc1`, the inhibition is reported as -7.1% (inactive).
With `O=C(c1cc(COc2ccc(F)c(F)c2)on1)N1CCOCC1` the inhibition was 90.7% (active).
In the case of `CCOc1ccc(CCNC(=O)CCc2nnc3ccc(N4CCCC4)nn23)cc1OCC`, the inhibition is reported as -2.23% (inactive).

— PubChem BioAssay AID2315 (National Center for Advancing Translational Sciences (NCATS), 2010)
